In ChEMBL document CHEMBL1961873, “Compounds: GSK PKIS; Assays: Nanosyn kinase panel” (2012) one finds inhibition data, which are given here for three compounds.

“And” between values parts separate entries of the source, which are not always exact repeats. Equal entries are not always repeated.

In test [1] the target is T1, Serine/threonine-protein kinase Nek9 (Homo sapiens) (UniProt Q8TD19).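 Note: each value is a mean percent inhibition of NEK9.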
T1 sequence (whole entry): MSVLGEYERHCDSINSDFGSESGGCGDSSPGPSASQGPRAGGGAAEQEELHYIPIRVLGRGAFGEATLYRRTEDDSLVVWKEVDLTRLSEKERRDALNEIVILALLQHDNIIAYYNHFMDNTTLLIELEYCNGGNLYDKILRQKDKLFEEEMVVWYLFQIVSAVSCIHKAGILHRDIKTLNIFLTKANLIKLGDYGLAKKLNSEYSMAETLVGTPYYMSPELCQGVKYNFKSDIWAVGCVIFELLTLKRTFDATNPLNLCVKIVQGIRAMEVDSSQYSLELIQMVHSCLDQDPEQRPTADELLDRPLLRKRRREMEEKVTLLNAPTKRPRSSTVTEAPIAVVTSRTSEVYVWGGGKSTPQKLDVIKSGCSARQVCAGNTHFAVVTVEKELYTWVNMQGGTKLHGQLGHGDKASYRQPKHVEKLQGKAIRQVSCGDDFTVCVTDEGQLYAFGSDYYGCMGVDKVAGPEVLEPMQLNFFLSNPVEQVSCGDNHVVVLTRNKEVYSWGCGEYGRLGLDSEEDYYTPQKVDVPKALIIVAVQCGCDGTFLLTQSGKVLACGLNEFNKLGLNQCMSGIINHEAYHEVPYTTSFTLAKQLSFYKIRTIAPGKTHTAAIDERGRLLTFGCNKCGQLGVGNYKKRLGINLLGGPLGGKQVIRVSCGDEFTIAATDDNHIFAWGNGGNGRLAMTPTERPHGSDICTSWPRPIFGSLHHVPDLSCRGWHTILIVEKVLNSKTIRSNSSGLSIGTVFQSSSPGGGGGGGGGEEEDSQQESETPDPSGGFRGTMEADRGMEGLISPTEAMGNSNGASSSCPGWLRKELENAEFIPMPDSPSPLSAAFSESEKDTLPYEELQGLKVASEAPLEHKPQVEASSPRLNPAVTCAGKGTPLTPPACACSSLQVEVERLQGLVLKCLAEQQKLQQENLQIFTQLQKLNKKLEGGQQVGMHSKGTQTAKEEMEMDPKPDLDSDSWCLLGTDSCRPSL
Conditions: at 1 µM.

Test [2] has as its target Serine/threonine-protein kinase PLK1 (Homo sapiens) (UniProt P53350). As to conditions: at 0.1 µM.
Test [3] shares this target. As to conditions: at 1 µM.
Test [4] addresses T2, Dual specificity protein kinase TTK (Homo sapiens) (UniProt P33981).
T2 sequence (whole entry): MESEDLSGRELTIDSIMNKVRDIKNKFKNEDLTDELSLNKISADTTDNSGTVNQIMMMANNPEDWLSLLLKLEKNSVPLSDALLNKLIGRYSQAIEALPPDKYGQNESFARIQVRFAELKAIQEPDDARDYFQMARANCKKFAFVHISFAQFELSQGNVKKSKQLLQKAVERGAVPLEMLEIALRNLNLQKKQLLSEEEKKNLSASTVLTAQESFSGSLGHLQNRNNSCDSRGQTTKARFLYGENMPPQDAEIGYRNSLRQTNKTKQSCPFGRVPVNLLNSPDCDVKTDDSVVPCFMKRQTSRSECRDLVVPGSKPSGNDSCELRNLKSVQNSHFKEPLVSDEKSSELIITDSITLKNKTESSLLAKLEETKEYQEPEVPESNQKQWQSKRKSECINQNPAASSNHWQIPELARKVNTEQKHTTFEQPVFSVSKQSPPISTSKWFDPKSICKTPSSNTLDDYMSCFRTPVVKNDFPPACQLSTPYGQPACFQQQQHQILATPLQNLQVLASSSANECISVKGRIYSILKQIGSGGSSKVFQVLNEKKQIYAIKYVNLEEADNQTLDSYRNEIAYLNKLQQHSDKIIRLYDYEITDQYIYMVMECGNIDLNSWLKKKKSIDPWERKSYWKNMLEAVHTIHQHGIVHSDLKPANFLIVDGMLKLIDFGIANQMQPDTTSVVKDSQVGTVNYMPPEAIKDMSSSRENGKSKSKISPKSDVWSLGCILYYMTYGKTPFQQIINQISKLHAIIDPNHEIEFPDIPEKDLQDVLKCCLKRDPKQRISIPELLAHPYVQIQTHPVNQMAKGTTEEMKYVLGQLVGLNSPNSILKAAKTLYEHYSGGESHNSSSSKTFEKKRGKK
As to conditions: at 0.1 µM.

The test system of test [5] is T3, Receptor-type tyrosine-protein kinase FLT3 (Homo sapiens), P36888 [D835Y].
T3 sequence (whole entry): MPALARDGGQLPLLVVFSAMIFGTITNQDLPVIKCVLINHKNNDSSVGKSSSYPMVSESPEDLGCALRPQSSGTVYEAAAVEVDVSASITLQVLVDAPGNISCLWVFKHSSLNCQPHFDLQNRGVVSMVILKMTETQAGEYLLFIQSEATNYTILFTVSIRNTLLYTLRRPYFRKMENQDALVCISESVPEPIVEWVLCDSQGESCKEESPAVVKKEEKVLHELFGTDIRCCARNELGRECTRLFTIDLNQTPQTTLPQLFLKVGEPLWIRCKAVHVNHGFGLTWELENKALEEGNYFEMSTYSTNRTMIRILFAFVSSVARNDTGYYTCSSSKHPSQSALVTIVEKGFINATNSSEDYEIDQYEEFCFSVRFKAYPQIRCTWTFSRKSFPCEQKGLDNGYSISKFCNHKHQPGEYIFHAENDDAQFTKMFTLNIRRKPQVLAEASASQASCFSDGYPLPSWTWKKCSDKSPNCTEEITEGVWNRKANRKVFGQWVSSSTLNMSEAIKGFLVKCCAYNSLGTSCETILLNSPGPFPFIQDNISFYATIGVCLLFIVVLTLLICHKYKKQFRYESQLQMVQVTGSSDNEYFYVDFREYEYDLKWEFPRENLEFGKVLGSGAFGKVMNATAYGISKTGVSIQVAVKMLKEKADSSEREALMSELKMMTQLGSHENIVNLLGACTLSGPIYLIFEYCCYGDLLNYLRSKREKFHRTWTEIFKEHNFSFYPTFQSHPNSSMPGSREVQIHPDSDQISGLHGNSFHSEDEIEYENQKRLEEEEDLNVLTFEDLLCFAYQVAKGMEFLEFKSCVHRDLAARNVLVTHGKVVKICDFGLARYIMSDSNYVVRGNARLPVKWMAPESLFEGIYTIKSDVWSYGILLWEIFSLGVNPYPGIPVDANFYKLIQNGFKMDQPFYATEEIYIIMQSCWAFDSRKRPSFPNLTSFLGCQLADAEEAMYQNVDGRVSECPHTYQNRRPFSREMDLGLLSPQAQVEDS
Conditions: at 1 µM.

The target in test [6] is Vascular endothelial growth factor receptor 3 (Homo sapiens) (UniProt P35916). As to conditions: at 0.1 µM.
For test [7] the target is unchanged. As to conditions: at 1 µM.
Test [8] concerns the target Macrophage colony-stimulating factor 1 receptor (Homo sapiens) (UniProt P07333). As to conditions: at 0.1 µM.
The target is the same in test [9]. As to conditions: at 1 µM.
The target of test [10] is Tyrosine-protein kinase Fyn (Homo sapiens) (UniProt P06241). Conditions: at 0.1 µM.
Test [11] has the same target. Conditions: at 1 µM.
Test [12] concerns the target Tyrosine-protein kinase HCK (Homo sapiens) (UniProt P08631). As to conditions: at 0.1 µM.
For test [13] the target is unchanged. As to conditions: at 1 µM.
Test [14] addresses Insulin-like growth factor 1 receptor (Homo sapiens) (UniProt P08069). Conditions: at 0.1 µM.
The target is the same in test [15]. Conditions: at 1 µM.
In test [16] the target is Insulin receptor (Homo sapiens) (UniProt P06213). Conditions: at 0.1 µM.
Test [17] shares this target. Conditions: at 1 µM.
Test [18] addresses Insulin receptor-related protein (Homo sapiens) (UniProt P14616). As to conditions: at 0.1 µM.
Test [19] shares this target. As to conditions: at 1 µM.
Test [20] has as its target T4, Tyrosine-protein kinase ITK/TSK (Homo sapiens) (UniProt Q08881).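 Note: mean percent inhibition of ITK from the GSK PKIS screen.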
T4 sequence (whole entry): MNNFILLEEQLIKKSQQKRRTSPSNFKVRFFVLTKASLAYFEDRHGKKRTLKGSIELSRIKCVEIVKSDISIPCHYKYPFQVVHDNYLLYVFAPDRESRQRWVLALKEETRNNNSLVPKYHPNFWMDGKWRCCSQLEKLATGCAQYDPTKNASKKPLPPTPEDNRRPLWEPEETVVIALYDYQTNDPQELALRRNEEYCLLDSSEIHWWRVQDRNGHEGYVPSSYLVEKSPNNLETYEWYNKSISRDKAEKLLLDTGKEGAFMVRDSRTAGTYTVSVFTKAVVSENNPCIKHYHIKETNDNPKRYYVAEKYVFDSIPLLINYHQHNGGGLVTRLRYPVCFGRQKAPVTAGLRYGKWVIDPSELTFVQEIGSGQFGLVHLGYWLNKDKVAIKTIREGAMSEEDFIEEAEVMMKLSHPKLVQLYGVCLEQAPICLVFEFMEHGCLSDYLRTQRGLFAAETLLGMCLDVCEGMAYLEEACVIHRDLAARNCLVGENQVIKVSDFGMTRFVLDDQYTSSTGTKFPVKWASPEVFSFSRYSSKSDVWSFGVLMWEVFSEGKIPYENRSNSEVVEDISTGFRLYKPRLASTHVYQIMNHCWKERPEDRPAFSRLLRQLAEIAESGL
Conditions: at 0.1 µM.

Sequence of Insulin receptor (Homo sapiens) (P06213 28-758 limits assumed): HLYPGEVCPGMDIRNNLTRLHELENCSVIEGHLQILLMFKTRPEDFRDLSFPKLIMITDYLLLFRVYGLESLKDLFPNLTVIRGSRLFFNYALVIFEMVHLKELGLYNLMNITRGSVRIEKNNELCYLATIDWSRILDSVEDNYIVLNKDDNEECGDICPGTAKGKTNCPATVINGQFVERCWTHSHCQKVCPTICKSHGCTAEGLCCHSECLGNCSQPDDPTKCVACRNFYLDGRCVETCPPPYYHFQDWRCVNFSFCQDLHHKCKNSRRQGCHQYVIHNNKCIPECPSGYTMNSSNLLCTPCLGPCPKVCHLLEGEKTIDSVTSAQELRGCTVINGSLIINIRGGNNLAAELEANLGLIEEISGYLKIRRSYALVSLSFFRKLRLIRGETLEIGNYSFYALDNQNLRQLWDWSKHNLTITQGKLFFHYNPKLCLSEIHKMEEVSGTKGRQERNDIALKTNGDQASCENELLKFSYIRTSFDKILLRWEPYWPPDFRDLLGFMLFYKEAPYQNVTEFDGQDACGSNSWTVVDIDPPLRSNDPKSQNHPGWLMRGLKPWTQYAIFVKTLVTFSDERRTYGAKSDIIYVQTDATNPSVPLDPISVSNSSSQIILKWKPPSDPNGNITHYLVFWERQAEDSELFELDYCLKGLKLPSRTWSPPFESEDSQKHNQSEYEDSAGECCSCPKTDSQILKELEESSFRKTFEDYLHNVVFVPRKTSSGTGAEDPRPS
Sequence of Insulin receptor (Homo sapiens) (P06213 763-1382 limits assumed): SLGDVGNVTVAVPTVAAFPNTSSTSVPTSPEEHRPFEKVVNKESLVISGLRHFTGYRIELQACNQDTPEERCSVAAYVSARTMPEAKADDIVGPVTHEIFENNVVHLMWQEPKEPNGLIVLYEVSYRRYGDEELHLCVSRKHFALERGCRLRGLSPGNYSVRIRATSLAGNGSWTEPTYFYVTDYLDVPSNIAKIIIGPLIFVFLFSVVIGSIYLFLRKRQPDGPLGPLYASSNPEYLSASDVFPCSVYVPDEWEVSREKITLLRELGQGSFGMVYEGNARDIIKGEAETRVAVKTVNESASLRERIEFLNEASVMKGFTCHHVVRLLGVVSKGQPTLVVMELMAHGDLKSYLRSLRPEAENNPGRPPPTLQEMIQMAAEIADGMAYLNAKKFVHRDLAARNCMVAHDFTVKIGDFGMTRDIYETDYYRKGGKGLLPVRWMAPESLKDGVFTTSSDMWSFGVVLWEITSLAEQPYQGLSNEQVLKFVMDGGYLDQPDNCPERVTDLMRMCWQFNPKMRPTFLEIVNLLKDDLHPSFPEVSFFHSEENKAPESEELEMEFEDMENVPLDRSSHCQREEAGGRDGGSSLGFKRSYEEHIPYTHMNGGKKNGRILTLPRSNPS
Sequence of Insulin receptor-related protein (Homo sapiens) (P14616 27-742 limits assumed): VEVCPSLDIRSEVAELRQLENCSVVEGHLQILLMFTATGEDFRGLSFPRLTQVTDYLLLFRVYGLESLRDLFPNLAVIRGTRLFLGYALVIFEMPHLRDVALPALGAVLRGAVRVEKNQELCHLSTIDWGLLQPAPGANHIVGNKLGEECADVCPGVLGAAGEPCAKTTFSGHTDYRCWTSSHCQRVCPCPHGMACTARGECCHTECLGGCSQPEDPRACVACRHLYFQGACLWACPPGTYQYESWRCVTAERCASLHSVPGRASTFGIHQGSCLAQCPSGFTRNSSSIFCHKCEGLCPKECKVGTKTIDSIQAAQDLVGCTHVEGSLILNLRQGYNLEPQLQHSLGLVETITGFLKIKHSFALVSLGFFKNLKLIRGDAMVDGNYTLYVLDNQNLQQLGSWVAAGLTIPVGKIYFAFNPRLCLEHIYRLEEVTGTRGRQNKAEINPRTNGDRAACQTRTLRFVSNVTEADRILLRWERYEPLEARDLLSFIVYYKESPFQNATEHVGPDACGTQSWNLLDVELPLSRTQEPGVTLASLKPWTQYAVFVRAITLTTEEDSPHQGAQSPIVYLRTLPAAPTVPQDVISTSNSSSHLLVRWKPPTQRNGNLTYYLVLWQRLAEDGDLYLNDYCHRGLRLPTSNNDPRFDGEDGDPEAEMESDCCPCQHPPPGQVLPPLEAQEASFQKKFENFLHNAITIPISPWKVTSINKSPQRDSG
Sequence of Insulin receptor-related protein (Homo sapiens) (P14616 747-1297 limits assumed): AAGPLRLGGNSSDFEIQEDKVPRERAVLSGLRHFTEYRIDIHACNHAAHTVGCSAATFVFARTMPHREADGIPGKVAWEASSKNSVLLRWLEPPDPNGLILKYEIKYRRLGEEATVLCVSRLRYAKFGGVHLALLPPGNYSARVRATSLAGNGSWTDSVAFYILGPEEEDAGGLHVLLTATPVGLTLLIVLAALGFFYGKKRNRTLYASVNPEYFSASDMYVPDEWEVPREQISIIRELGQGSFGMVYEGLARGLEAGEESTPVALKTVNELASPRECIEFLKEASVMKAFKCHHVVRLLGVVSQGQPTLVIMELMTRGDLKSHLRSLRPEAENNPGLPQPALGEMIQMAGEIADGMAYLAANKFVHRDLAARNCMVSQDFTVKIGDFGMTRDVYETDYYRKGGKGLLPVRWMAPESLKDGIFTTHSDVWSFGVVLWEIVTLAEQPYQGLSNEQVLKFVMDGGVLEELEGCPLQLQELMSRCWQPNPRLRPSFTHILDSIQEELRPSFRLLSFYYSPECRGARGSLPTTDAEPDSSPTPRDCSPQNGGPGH
Sequence of Tyrosine-protein kinase Fyn (Homo sapiens) (P06241 2-537 limits assumed): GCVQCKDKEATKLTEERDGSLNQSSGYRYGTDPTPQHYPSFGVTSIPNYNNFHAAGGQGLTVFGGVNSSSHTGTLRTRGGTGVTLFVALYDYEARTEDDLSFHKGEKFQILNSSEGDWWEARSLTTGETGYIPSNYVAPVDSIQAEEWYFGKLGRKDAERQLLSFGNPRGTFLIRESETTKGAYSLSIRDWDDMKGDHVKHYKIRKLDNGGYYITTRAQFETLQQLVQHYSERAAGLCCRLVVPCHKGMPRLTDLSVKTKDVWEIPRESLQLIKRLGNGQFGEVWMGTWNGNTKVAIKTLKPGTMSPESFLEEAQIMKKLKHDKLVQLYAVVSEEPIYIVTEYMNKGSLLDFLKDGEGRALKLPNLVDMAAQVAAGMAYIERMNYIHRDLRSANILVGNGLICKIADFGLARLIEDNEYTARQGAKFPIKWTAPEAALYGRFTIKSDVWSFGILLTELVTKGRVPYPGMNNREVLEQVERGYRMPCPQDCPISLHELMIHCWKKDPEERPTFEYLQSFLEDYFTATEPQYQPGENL
Sequence of Vascular endothelial growth factor receptor 3 (Homo sapiens) (P35916 whole entry): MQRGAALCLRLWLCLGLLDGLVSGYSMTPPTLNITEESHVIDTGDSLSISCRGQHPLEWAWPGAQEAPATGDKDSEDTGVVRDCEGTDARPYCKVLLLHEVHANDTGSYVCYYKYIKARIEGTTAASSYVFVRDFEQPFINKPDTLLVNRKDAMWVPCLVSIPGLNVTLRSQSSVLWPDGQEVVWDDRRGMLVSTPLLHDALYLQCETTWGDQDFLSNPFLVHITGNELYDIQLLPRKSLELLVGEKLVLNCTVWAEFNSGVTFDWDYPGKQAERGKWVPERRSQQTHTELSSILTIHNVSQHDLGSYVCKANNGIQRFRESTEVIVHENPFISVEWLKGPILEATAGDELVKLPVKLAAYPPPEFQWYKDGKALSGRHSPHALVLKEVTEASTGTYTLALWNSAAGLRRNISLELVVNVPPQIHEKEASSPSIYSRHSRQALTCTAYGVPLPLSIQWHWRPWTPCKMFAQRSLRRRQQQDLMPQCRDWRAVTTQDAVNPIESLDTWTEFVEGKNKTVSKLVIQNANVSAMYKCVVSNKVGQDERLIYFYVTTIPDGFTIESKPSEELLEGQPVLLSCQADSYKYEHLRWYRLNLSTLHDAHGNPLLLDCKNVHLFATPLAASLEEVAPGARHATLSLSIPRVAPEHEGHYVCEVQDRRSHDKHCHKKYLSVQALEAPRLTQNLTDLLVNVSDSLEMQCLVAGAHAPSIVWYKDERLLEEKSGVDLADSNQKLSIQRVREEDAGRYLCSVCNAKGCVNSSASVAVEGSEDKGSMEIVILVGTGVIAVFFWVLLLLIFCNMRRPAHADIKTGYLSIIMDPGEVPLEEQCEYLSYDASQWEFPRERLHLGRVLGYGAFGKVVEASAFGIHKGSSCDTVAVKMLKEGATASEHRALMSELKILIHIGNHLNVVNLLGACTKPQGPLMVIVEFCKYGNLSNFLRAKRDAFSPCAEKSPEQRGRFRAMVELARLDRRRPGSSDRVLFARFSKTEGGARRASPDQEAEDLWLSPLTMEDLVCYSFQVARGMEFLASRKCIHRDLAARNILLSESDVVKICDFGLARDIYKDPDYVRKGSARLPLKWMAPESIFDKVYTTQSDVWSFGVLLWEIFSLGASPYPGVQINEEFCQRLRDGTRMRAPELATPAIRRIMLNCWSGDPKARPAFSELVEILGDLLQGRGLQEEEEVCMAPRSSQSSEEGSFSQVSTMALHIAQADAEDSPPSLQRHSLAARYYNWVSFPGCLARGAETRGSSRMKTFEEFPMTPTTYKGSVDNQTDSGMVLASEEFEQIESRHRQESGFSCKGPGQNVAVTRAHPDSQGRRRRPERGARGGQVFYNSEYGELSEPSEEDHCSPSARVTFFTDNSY
Sequence of Tyrosine-protein kinase HCK (Homo sapiens) (P08631 2-526 limits assumed): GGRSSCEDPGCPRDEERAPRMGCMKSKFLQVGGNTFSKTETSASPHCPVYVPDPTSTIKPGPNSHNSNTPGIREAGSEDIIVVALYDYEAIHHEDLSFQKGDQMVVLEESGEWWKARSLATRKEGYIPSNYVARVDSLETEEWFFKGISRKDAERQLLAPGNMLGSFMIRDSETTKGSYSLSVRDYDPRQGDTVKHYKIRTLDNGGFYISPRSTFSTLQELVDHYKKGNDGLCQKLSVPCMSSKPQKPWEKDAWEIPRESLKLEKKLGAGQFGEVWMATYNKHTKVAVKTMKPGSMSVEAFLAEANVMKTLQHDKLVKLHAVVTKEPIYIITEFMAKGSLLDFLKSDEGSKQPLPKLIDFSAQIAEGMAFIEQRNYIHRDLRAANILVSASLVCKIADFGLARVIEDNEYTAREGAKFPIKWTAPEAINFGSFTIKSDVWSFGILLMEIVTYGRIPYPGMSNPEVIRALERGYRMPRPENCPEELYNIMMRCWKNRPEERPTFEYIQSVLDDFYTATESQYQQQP

In the case of `COc1cc2c(cc1Nc1nc(Nc3cccc(F)c3C(N)=O)c3cc[nH]c3n1)N(C(=O)CN1CCN(C(C)C)CC1)CC2`, the inhibition was 6.33% in test [1]; 4.96% in test [2]; 25.8% in [3]; 11.4% in test [4]; 2% in [5]; -0.29% in test [6]. In addition, the inhibition was 4.32% in [7]; -0.95% in test [8]; 5.37% in [9]; 1.51% in [10]; 2.53% in test [11]; 1.66% in [12]. Further, the inhibition was found to be 2.73% in test [13]; 57.8% in test [14]; 87.7% in [15]; 69.1% in test [16]; 88.2% in [17]; 6.85% in test [18]. In addition, the values for the inhibition in [19] and in test [20] were 44.3% and 1.77%, respectively.

As for `CN1CCN(Cc2ccc(-c3cc4ncnc(Nc5ccc(OCc6cccc(F)c6)c(Cl)c5)c4s3)o2)CC1`, the inhibition is 5.83% and 18% in test [1]; 3.39% and 1.18% in [2]; 2.38% and 4.14% in test [3]; 6.58% and 12.2% in test [4]; -2.05% and 1.99% in test [5]; 2.97% and 4.96% in test [6]. The inhibition in test [7] is 3.14% and 8.22%; in test [8] it was 3.64% and 7.74%; in [9], 27.9% and 35.8%; in [10] it was 2.24% and 2.04%; in test [11], 9.29% and 9.99%; in [12], 3.14% and 4.38%. Moreover, the inhibition in test [13] was 7.61% and 13.1%; in test [14] it was -0.2% and 3.7%; in test [15], 1.01% and 6.72%; in test [16], 2.51% and 7.21%; in test [17], 3.07% and 7.9%; in [18] it was 1.81% and 2.44%. Besides, the inhibition in test [19] is 3.22% and 4.36%; in test [20], 1.02% and 2.31%.

For the compound `Cc1cc(O)cc(C)c1/C=C/c1cncc(C(N)=O)c1`, the inhibition in [1] worked out at 0.49%; in test [2], 2.01%; in test [3], 1.27%; in test [4], 4.3%; in [5], 2.14%; in test [6] it was 1.77%. Further, the inhibition turned out to be 0.45% in test [7]; 5.27% in test [8]; 31.3% in test [9]; 5.86% in [10]; 36.2% in test [11]; 15.2% in [12]. Also, the inhibition in test [13] was determined as 65.3%; in test [14] it was 5.33%; in test [15], 2.8%; in test [16], 3.56%; in test [17], 2.45%; in test [18], 1.49%. The figures for the inhibition in test [19] and in test [20] were 1.71% and 1.53%, respectively.
